# A selection: hits, their analogues and other compounds. The true share with any hit is near 6.9%.
# PLK1 PBD inh – qHTS for Inhibitors of PLK1-PDB (polo-like kinase 1 - polo-box domain): Primary Screen; Plk1 PBD binding of FITC phosphopeptide, fluorescence polarization; Potency, µM, without a hit: max response, negative = inhibition, most hits filed as inhibitors; 360,000 compounds, 2.8% hits; AID 720504, 2013; Serine/threonine-protein kinase PLK1 (Homo sapiens), P53350; further: series mostly up to about 57 µM; on the % scale 0 is the no-effect control and ±100 the full control effect; nearly all actives have a fitted effect of over 65% in size
# JMJD2A Tudor inh – qHTS Assay for Inhibitors of JMJD2A-Tudor Domain; AlphaScreen JMJD2A-Tudor / H3K4me3 peptide binding; Potency, µM (doses to about 114 µM), for the others: at the top dose activity change, negative = inhibition, most hits filed as inhibitors; 390,000 compounds, 4.4% hits; further: on the % scale 0 is the no-effect control and ±100 the full control effect; nearly all actives have a fitted effect of over 50% in size
# VDR inhibitor – Inhibitors of the vitamin D receptor (VDR): qHTS; VDR-SRC2-3 peptide fluorescence polarization, 2 h; Potency, µM, for inactives: max response, negative = inhibition, hits mostly inhibitors; 400,000 compounds, 0.93% hits; AID 504847, 2011; further: on the % scale 0 is the no-effect control and ±100 the full control effect
#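 After 23 nl compound addition and a short centrifugation, plates sat for 2 hours at ambient temperature; polarization of fluorescence then indicated loss of VDR binding to peptide SRC2-3.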
# BAZ2B inh – qHTS Assay for Inhibitors of BAZ2B | 360,000 compounds, 4.4% hits | Potency, µM (titrated, usually from 114 µM), for inactives: top-dose activity change, negative = inhibition, most hits filed as inhibitors | AlphaScreen BAZ2B-H3K14Ac peptide displacement | Bromodomain adjacent to zinc finger domain protein 2B (Homo sapiens), Q9UIF8 | AID 504333, 2011; further: on the % scale 0 is the no-effect control and ±100 the full control effect; nearly all actives have a fitted effect of over 60% in size
#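 AlphaScreen displacement of biotin-H3(5-23)K14Ac peptide (50 nM final) from BAZ2B (50 nM final) in PBS pH 7.4, 0.01% Tween-20; complex preformed 30 min RT, then compounds (top 110 uM) 30 min RT, beads 20 min dark.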
# HP1b binding inh – HTS for Inhibitors of HP1-beta Chromodomain Interactions with Methylated Histone Tails; Chromobox protein homolog 1 (Homo sapiens), P83916; AlphaScreen HP1-beta / biotin-H3K9me3 peptide binding; Potency, µM (series often up to 114 µM), for inactives: top-dose activity change, negative = inhibition, usual class: inhibitors; 390,000 compounds, 0.56% hits; AID 540317, 2011; further: nearly all actives have a fitted effect of over 70% in size
#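 HP1-beta protein (50 nM final) preincubated 30 min at room temperature with biotinylated H3(1-18)K9me3 peptide (50 nM) in PBS pH 7.4, 0.01% Tween-20, then compound added for 30 min. AlphaScreen streptavidin donor/nickel chelate acceptor beads (10 ug/mL final), 30 min dark, luminescence read.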
# L3MBTL1 block – qHTS Assay for the Inhibitors of L3MBTL1. 230,000 compounds, 0.66% hits. AlphaScreen L3MBTL1–H3K9me1 peptide binding. Lethal(3)malignant brain tumor-like protein 1 (Homo sapiens), Q9Y468. AID 485360, 2010. Potency, µM (highest dose often 57.1 µM), inactives show top-dose activity, negative = inhibition, hits mostly inhibitors; further: on the % scale 0 is the no-effect control and ±100 the full control effect; nearly all actives have a fitted effect of over 60% in size
#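 AlphaScreen assay: L3MBTL1 (50 nM final) was preincubated 30 min at room temperature with biotinylated H3(1-15)K9me1 peptide (75 nM final), then 30 min with library compounds; streptavidin donor and nickel chelate acceptor beads (10 ug/mL final) added, 30 min dark.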
# The depositor's hits bear a star; ? = inconclusive; . = no result given; [ ] = another dose, or the depositor's remark. The call rests on the fitted dose curve; in most records, active means well fitted curve in the direction sought with a large enough effect; inconclusive means small, poorly fitted or top-dose-only effect, or another doubt; inactive means no such curve, though single readings can be large; an effect the other way counts as inactive or inconclusive. Potency means the concentration at half of the fitted maximal effect.
SMILES,PLK1 PBD inh,JMJD2A Tudor inh,VDR inhibitor,BAZ2B inh,HP1b binding inh,L3MBTL1 block
O=C(CNC(=O)Cc1ccccc1)NCC(=O)OCc1ccccc1,-8%,-10%,26%,3%,8%,0%
CC(C)NS(=O)(=O)c1ccc(OCC(=O)Nc2ccc(F)cc2F)cc1,-1%,-12%,-5%,-2%,10%,.
Cc1ccc(NC(=O)N2CCC(=O)N2)cc1,-10%,32µM*,-5%,-37%,1%,9%
CCOC(=O)NC(N(O)c1cccc(Cl)c1)C(Cl)(Cl)Cl (stereo not drawn),?,-26%,32µM*,-29%,-11%,-4%
OCCN1CCN(c2ncnc3c2c(-c2ccccc2)cn3-c2ccc(Br)cc2)CC1,0%,35µM*,-10%,45µM*,-33%,.
Cc1ccccc1OCC(=O)N/N=C/C=C/c1ccccc1,30µM*,-31%,?,-2%,-14%,.
Cc1ccc(CN(Cc2ccco2)C(=O)COc2cc(C)c(Cl)c(C)c2)cc1,.,37%,-4%,31%,61%,.
O=C(Nc1ncn[nH]1)c1ccccc1Br,-8%,-3%,-15%,-1%,40%,5%
CCC(C)NCCCCOc1ccc(Cl)cc1C (stereo not drawn),-5%,14µM*,2%,-13%,-20%,14%
O=C(Nc1nc(-c2ccccn2)cs1)c1ccc(Cl)s1,-5%,79µM*,-4%,22µM*,33%,?
Oc1ccc(-c2nc3ccc4ccccc4c3c3c2CCC3)cc1O,-12%,?,-24%,50µM*,?,-7%
O=C(CCc1nnc2ccc(NCc3ccco3)nn12)Nc1ccccn1,-4%,11%,-17%,50µM*,32%,.
CCOC(=O)C1Nc2ccc(OC(F)(F)F)cc2C2C=CCC12 (stereo not drawn),?,25µM*,?,.,?,.
Oc1ccc(CN2CCC(Cc3ccccc3)CC2)c2cccnc12,0%,25µM*,5%,20µM*,17%,.
CCOC(=O)Cc1nnc(NC(=O)c2ncn[nH]2)s1,-6%,2µM*,6%,8.9µM*,14%,.
CSCCC(NC(=O)OCc1ccccc1)C(=O)O (stereo not drawn),-9%,-8%,-2%,-6%,22%,6%
CC(C)Cn1c(/C=N/Nc2nc3ccccc3[nH]2)nc2ccccc21,-12%,-30%,-17%,?,-7%,?
CNC(=S)N(Cc1ccc(OC)cc1)Cc1cc2cccc(C)c2[nH]c1=O,13µM*,-26%[11.4 µM],?,?,?,-6%
S=C(Nc1ccccc1)N1N=C(c2cccs2)CC1c1cccs1 (stereo not drawn),12µM*,20µM*,79µM*,-16%,-15%,-9%
O=C(NC(=O)c1ccccc1)C1=C(N2CCCC2)COC1=O,-15%,-10%,-17%,-3%,30%,-2%
COc1cc(CN(C)CCc2ccccn2)cc(OC)c1OC,-3%,7.9µM*,13%,20µM*,?,-10%
COc1ccc(C(=O)/C=C/c2ccccc2)c(OC)c1,-5%,-5%,-22%,5%,27%,5%
CCN(CC)CCOCCOC(=O)C(CC)(CC)c1ccccc1 (tested in a mixture with another compound),.,.,0%,.,.,.
COc1cccc(C2CC(c3ccccc3OC)n3ncnc3N2)c1 (stereo not drawn),-4%,-20%,-9%,-8%,37%,?
CCCCCCCC/C=C\CCCCCCCC(=O)OC[C@@H](O)COP(=O)(O)O,.,.,-1%,.,.,.
SMILES,PLK1 PBD inh,JMJD2A Tudor inh,VDR inhibitor,BAZ2B inh,HP1b binding inh,L3MBTL1 block
Cc1c(NC(=O)c2cn3ccccc3n2)cccc1-n1cnnn1,-6%,20µM*,17%,-11%,14%,-1%
C=Cc1c(C)c2cc3nc(cc4[nH]c(cc5nc(cc1[nH]2)C(C)=C5CCC(=O)O)c(CCC(=O)OC)c4C)[C@@]1(C)C3=CC=C(C(=O)OC)[C@H]1C(=O)OC (tested in a mixture with another compound),.,.,1.1µM*,.,.,.
Cc1ccc(OCCSc2nc3ncnc(N)c3[nH]2)cc1,9.5µM*,?,?,-8%,-11%,12%
COC(=O)c1ccc(CN2CCc3ccccc32)cc1,-8%,40µM*,-20%,?,-19%,-3%
COc1ccc(C2=C(C)C(N3CCC(C(=O)NCc4ccco4)CC3)=NS2(=O)=O)cc1,.,-6%,2%,-15%,13%,.
O=C1C=C(O)c2c(O)cc(O)c(O)c2C1=O,?,1.6µM*,-18%,.,?,.
CCN(CC)C(=O)C1=CC(c2ccc3c(c2)OCO3)=NS(=O)(=O)N1C,.,-12%,8%,-7%,19%,.
CCOc1ccc(N2CC(C(=O)NCc3cccc(C)c3)CC2=O)cc1 (stereo not drawn),6µM*,-9%[11.4 µM],-26%,-21%,0%,-8%
Cn1cnc(S(=O)(=O)N2CCCCC2c2cc(C(=O)Nc3ccc(F)c(Cl)c3)no2)c1 (stereo not drawn),1%,.,.,.,.,.
NC(=O)C[n+]1cccc2ccccc21,-16%,22µM*,-1%,-12%,17%,1%
COC(=O)c1ccc(CN(C(C)=O)c2ccccc2)o1,27µM*,?,?,-26%,-14%,-5%
Oc1ccc2c(c1)oc1cc(O)ccc12,-4%,-21%,-1%,6%,-8%,6%
Cc1cc(S(=O)(=O)NCC(=O)O)ccc1F,21µM*,-11%[11.4 µM],-17%,7%,6%,13%
CCOC(=O)C(=CNc1ccc(Oc2cncc(Cl)c2)nc1)C(=O)OCC,5%,8%,1%,-8%,28%,4%
CC(C1CC2CCC1C2)n1c(-c2ccco2)n[nH]c1=S (stereo not drawn),30µM*,20µM*,79µM*,?,?,-15%
CC(C)Cn1c(=S)[nH]c2ccccc2c1=O,-10%,-12%,-24%,-13%,37%,-27%
